According to the supplement of paper PMC10338343:
± gives the standard deviation.

The sequences below were run on MILI (PIWIL2) piRISC loaded with L1MC piRNA (26 nt) (assay: pre-steady-state target cleavage rate (min^-1); guide: L1MC piRNA 5'p-UAACUAAAUACUAUGCAAGCUGUAGG; MIWI and MILI are mouse PIWI proteins and EfPiwi is from a freshwater sponge; tags in brackets are library labels; higher = faster piRNA-guided slicing of the target). Conditions: auxiliary factor: 500 nM mouse GTSF1.
Outline: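 At 33 °C in HEPES–potassium acetate buffer, a transcribed, DNA-blocked target RNA library […] was exposed for 0–8 or 0–960 min to 1 nM active affinity-purified piRISC carrying a single synthetic guide, with or without 500 nM GTSF1 partner protein. Uncleaved targets were sequenced and normalised to depth and to weakly complementary targets. With three trials pooled and k3 capped at 0.0001 min^-1, a burst-and-steady-state fit produced the pre-steady-state cleavage rate.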
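Also: 1 nM active piRISC with 0.1 nM target library at 33 °C single turnover.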

Sequence	pre-steady-state target cleavage rate
UCCUCCAACAGCUUGCAUAGUAUUUAGUAA	0.232 ± 0.02
UCCUGGUACAGCUUGCAAUAGUAUUUAGUUA	0.0322 ± 0.0093
UCCUGCUACAGCUUGCAUAGUAUUUCAGUUA	0.335 ± 0.075
UCCUGGUACAGCUUGCAUAGUAUUAUAGUUA	0.299 ± 0.034
UCCUGGUACACCUUGCAUAGUAUUUAGUUA	0.147 ± 0.026
UCCUGGAUCAGCUUGCAUAGUAUUUUGUUA	0.144 ± 0.019
UCCUGGUACAGCUUGCCAUAGUAUUUAGUUA	0.224 ± 0.059
UCCUGGAACAGCUUACAUAGUAUUUAGUUA	0.223 ± 0.018
UCCUGGAAGAGCUUGCAUAGUAUUUAGUAA	0.201 ± 0.014
UCCUGGAACAGCAUGCAAAGUAUUUAGUUA	0.129 ± 0.014
UCCUGCUACAGCUUGCAUUGUAUUUAGUUA	0.248 ± 0.022
UCCUGGAUCAGCUUGCAUAGUAUUUACAAA	0.105 ± 0.021
UCCUGGAACAGCUUGCCUAGUAUUUAGUUA	0.248 ± 0.015
UCCUGGAUGUGCCUUGCAUAGUAUUUAGUUA	0.111 ± 0.022
UCCUGCUACAGCAAGCAUAGUAUUUAGUUA	0.325 ± 0.022
UCCUCCUACAGCUUCCUUAGUAUUUAGUUA	0.216 ± 0.025
UCCUGGAUCACCUUGCAAAGUAUUUAGUUA	0.0687 ± 0.012
UCCUGGUACAGCUUGCAUAGUAUUUAGAUA	0.149 ± 0.033
UCCUGCUACAGCUUGCAGAGUAUUUAGUUA	0.27 ± 0.028
UCCUGGAUGUCCUUAGCAUAGUAUUUAGUUA	0.0724 ± 0.016

Sequence	pre-steady-state target cleavage rate
UCCUGCUACCGCUUGCAUAGUAUUUAGUUA	0.368 ± 0.035
UCCUGGAUGUGCCUGCAUAGUAUUUAGUUA	0.0999 ± 0.015
UCCUGGCACAGCUUGCAUAGUAUUUAGUUA	0.289 ± 0.053
UCCUGGAUCAGCUUGCUUACUAUUUAGUUA	0.0672 ± 0.0086
UCCUGGAACAGCUUGCAUAGUAUCUAGUUA	0.213 ± 0.03
UCCUGGUACAGCUUGCAUAGUAUUUAGUCA	0.159 ± 0.032
UCCUGGAUGAGCUUGCAUAGUAUUUAGUA	0.223 ± 0.025
UCCUGGAUGUGACUUGCAUAGUAUUUAGUUA	0.114 ± 0.019
UCCUGGAUCAGCUACCAUAGUAUUUAGUUA	0.145 ± 0.014
UCCUGGAUCAGCUUGCAUAGUAUUUAUGUUA	0.133 ± 0.017
UCCUGCUACAGCUUGCAUAGUUUUUAGUUA	0.0767 ± 0.014
UCCUGGAUCAGCUUGCAUAGUAUUUGGUUA	0.245 ± 0.018
UCCUGGAUCAGGUUGCAUAGUAUAUAGUUA	0.197 ± 0.017
UCCUGCUACAGCUUGCAUAGUAUUUAGUUU [g2:g25:cont:t1U]	0.315 ± 0.022
UCCUGGAACAGGUUGCAUAGUAUUUUGUUA	0.132 ± 0.018
UCCUCCUACAGCUCUGCAUAGUAUUUAGUUA	0.276 ± 0.014
UCCUCGUACAGCUUGCAUAGUAUUUAGUUA	0.32 ± 0.015
UCCUGGAACAGCAUGGAUAGUAUUUAGUUA	0.243 ± 0.016
UCCUGGUACAGCUUGCAUAGUACUUAGUUA	0.187 ± 0.029
UCCUGGAUGUGCUUGCAUAGUAUUUAGUCA	0.117 ± 0.018

Same assay, conditions: auxiliary factor: none (no GTSF1)

Sequence	pre-steady-state target cleavage rate
UCCUCCAACAGCUUGCAUAGUAUUUAGUAA	0.00476 ± 0.0022
UCCUGGUACAGCUUGCAAUAGUAUUUAGUUA	0.00408 ± 0.0024
UCCUGCUACAGCUUGCAUAGUAUUUCAGUUA	0.00409 ± 0.0028
UCCUGGUACAGCUUGCAUAGUAUUAUAGUUA	0.00483 ± 0.003
UCCUGGUACACCUUGCAUAGUAUUUAGUUA	0.00607 ± 0.0034
UCCUGGAUCAGCUUGCAUAGUAUUUUGUUA	0.00819 ± 0.0028
UCCUGGUACAGCUUGCCAUAGUAUUUAGUUA	0.00532 ± 0.0033
UCCUGGAACAGCUUACAUAGUAUUUAGUUA	0.00953 ± 0.0027
UCCUGGAAGAGCUUGCAUAGUAUUUAGUAA	0.00564 ± 0.0021
UCCUGGAACAGCAUGCAAAGUAUUUAGUUA	0.00836 ± 0.0026
UCCUGCUACAGCUUGCAUUGUAUUUAGUUA	0.0081 ± 0.0028
UCCUGGAUCAGCUUGCAUAGUAUUUACAAA	0.00255 ± 0.0024
UCCUGGAACAGCUUGCCUAGUAUUUAGUUA	0.00673 ± 0.0024
UCCUGGAUGUGCCUUGCAUAGUAUUUAGUUA	0.00996 ± 0.0032
UCCUGCUACAGCAAGCAUAGUAUUUAGUUA	0.00524 ± 0.0031
UCCUCCUACAGCUUCCUUAGUAUUUAGUUA	0.00443 ± 0.002
UCCUGGAUCACCUUGCAAAGUAUUUAGUUA	0.0045 ± 0.0025
UCCUGGUACAGCUUGCAUAGUAUUUAGAUA	0.00493 ± 0.0028
UCCUGCUACAGCUUGCAGAGUAUUUAGUUA	0.00514 ± 0.002
UCCUGGAUGUCCUUAGCAUAGUAUUUAGUUA	0.00307 ± 0.0025

Sequence	pre-steady-state target cleavage rate
UCCUGCUACCGCUUGCAUAGUAUUUAGUUA	0.0103 ± 0.0044
UCCUGGAUGUGCCUGCAUAGUAUUUAGUUA	0.00951 ± 0.003
UCCUGGCACAGCUUGCAUAGUAUUUAGUUA	0.0117 ± 0.0049
UCCUGGAUCAGCUUGCUUACUAUUUAGUUA	0.00436 ± 0.0022
UCCUGGAACAGCUUGCAUAGUAUCUAGUUA	0.00512 ± 0.0024
UCCUGGUACAGCUUGCAUAGUAUUUAGUCA	0.00633 ± 0.0029
UCCUGGAUGAGCUUGCAUAGUAUUUAGUA	0.00747 ± 0.0025
UCCUGGAUGUGACUUGCAUAGUAUUUAGUUA	0.00737 ± 0.0028
UCCUGGAUCAGCUACCAUAGUAUUUAGUUA	0.00343 ± 0.0016
UCCUGGAUCAGCUUGCAUAGUAUUUAUGUUA	0.00471 ± 0.0027
UCCUGCUACAGCUUGCAUAGUUUUUAGUUA	0.00327 ± 0.0022
UCCUGGAUCAGCUUGCAUAGUAUUUGGUUA	0.0139 ± 0.003
UCCUGGAUCAGGUUGCAUAGUAUAUAGUUA	0.00574 ± 0.0022
UCCUGCUACAGCUUGCAUAGUAUUUAGUUU [g2:g25:cont:t1U]	0.0127 ± 0.0035
UCCUGGAACAGGUUGCAUAGUAUUUUGUUA	0.00924 ± 0.0022
UCCUCCUACAGCUCUGCAUAGUAUUUAGUUA	0.00692 ± 0.0018
UCCUCGUACAGCUUGCAUAGUAUUUAGUUA	0.0108 ± 0.0022
UCCUGGAACAGCAUGGAUAGUAUUUAGUUA	0.00742 ± 0.0028
UCCUGGUACAGCUUGCAUAGUACUUAGUUA	0.00401 ± 0.0032
UCCUGGAUGUGCUUGCAUAGUAUUUAGUCA	0.00487 ± 0.0035
